# Source: PubChem
# Only a selection was taken, and hits are over-represented in it overall.
# MLL CXXC-DNA inh – inhibitors of human MLL CXXC domain-DNA interaction; Q03164; MLL-CXXC / FITC-HOXA9 DNA fluorescence polarization; Potency, µM (top dose mostly 115 µM), usual class: inhibitors; 290,000 tested, 0.037% active; AID 2662; active = well fitted inhibition curve with a large enough effect in the polarisation, with a control signal flat, not every such curve was filed as active; inconclusive = small, poorly fitted or top-dose-only effect, or effect the other way, or a change in a side signal; inactive = no such curve, though single readings can be large or run the other way; the % refers to the polarisation
#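 Fluorescence polarization: 7 uM MLL-CXXC (stock) preincubated 5 min with compounds, then 50 nM fluorescein-HOX-A9 DNA (stock) added; 30 min ambient. Buffer 50 mM Tris-HCl pH 7.5, 50 mM NaCl, 1 mM DTT, 0.05% BSA.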
# Menin-MLL TR inh – menin-MLL binding inhibition, Texas Red mutant peptide; 270,000 tested, 0.23% active; AID 1768; Potency, µM (titrated, usually from 61.6 µM), usual class: inhibitors; Menin + Texas Red MLL mutant peptide, fluorescence polarization; O00255; active = well fitted inhibition curve with a large enough effect in the polarisation, with a control signal flat, not every such curve was filed as active; inconclusive = small, poorly fitted or top-dose-only effect, or effect the other way, or a change in a side signal; inactive = no such curve, though single readings can be large or run the other way; the % refers to the polarisation
# Menin-MLL FL inh – displaces fluorescein MLL peptide from human menin | FP activity change, % at 61.4 µM | Fluorescence polarization, fluorescein-MLL peptide displacement from menin | 290,000 tested, under 10 active; active = well fitted curve in the direction sought with a large enough effect in the polarisation, not every such curve was filed as active; inconclusive = small, poorly fitted or top-dose-only effect, or effect the other way, or a change in a side signal; inactive = no such curve, though single readings can be large or run the other way; the % refers to the polarisation
# p53 reactivation – restores transcriptional activity of mutant p53 | H1299 p53-A138V BP100-luciferase reporter, luminescence, 24 h | 320,000 tested, 0.063% active | Potency, µM (highest dose often 92.2 µM), hits mostly activators; active = well fitted activation curve with a large enough effect; inconclusive = small, poorly fitted or top-dose-only effect; inactive = no such curve, though single readings can be large or run the other way; also: nearly all actives have a fitted effect of over 45% in size
#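 H1299 (p53-null), stable ts p53-A138V + BP100-Luc; 1000 cells/well, Opti-MEM/10% FBS; cpd 4 pt, 1:5; 24 h, 37 deg C, 5% CO2; detection reagent 10 min RT; luminescence.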
# ClpP mod – qHTS Assay for Activators of ClpP | ATP-dependent Clp protease proteolytic subunit (Bacillus subtilis (strain 168)), P80244 | purified B. subtilis ClpP, FRET peptide cleavage, 20 min | Potency, µM (highest dose often 57.5 µM) | 340,000 tested, 1.9% active; active = well fitted falling curve with a large enough effect; inconclusive = small, poorly fitted or top-dose-only effect; inactive = no such curve, though single readings can be large or run the other way; also: the source files actives as falling curves though it sought activators and does not explain the sign; nearly all actives have a fitted effect of over 65% in size
#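 ClpP 10 microg/mL final, pH 8 Tris/KCl buffer with BSA, glycerol, Tween-20; compound pinned in; FRET-FV substrate; RT 20 min; Ex320/Em430; ΔFRET vs ADEP 5.8 microM, DMSO, no enzyme.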
# A number is an active result; i = inactive; ? = inconclusive; nt = no result shown; [ ] = another dose, or the depositor's remark.
SMILES,MLL CXXC-DNA inh,Menin-MLL TR inh,Menin-MLL FL inh,p53 reactivation,ClpP mod
COc1cccc2c1cc1c(=O)n(CC(=O)N3CCN(c4ccc(F)cc4)CC3)nc(C)n12,nt,nt,nt,nt,20µM
CC1CCN(CCNC(=O)c2ccc(Cn3c(SCc4ccccc4)nc4cccnc43)cc2)CC1,nt,nt,nt,nt,16µM
COc1ccc(C2c3c(n(C)c4ccccc34)C(=O)N2CC(=O)Nc2ccc(C)cc2Cl)cc1 (stereo not given),nt,nt,nt,nt,32µM
C=CCNC(=O)c1ccc2nc(-c3ccccc3)c(-c3ccccc3)nc2c1,i,i,i,i,20µM
Nc1c(-c2ccccc2)n[nH]c1-c1ccccc1,i,i,i,?,28µM
CC1(C)Oc2cc3c(cc2O1)OC(C)(C)O3,nt,i[11.7 µM],i[11.7 µM],nt,nt
CCOc1ccc2c(c1)C(C)=CC(C)(C)N2C(=O)Nc1ccccc1F,i,i,i,i,28µM
CCOC(=O)Cn1c(-c2ccc(Cl)nc2)nc2ccccc21,i,i,i,i,10µM
CCN(CC)Cc1c(O)ccc2c(=O)c(-c3ccc4c(c3)OCCO4)coc12,i,i,i,i,28µM
O=C(NCc1ccc(F)cc1F)c1cc(COc2c(F)cccc2F)on1,i,?,i,i,17.8µM
CN1CCc2c(sc3nc(SCC(=O)N4CCOCC4)nc(N)c23)C1,i,i,i,i,?
CCOC(=O)C1CCN(S(=O)(=O)c2cccc(-c3cn4cc(Cl)ccc4n3)c2)CC1,i,i,i,i,?
CC1CCCN(c2nc3c(-c4ccc(Cl)cc4)nnn3c3ccccc23)C1 (stereo not given),nt,nt,nt,nt,i
Nc1c(S(=O)(=O)c2cccs2)c2nc3ccccc3nc2n1Cc1cccs1,i,?,i,i,32µM
C(=C\c1cccc2ccccc12)/c1nnc(-c2cccs2)o1,i,i,i,i,28µM
O=CN1CCN(C(=O)Cc2ccc([N+](=O)[O-])cc2)CC1,i,i,i,i,25µM
CC1(OC(=O)c2ccc(Cl)nc2)C(=O)C=c2cc(-c3ccsc3)ncc2=C1OC(=O)C1CCCC1 (stereo not given),nt,i[11.7 µM],i[11.7 µM],nt,nt
COc1ccc(C(=O)C[n+]2ccccc2Cl)cc1,nt,nt,nt,nt,i
O=C(O)c1[nH]c2ccccc2c1NS(=O)(=O)Cc1ccccc1,i,?,i,i,28µM
O=C(NCc1ccc(F)cc1)c1cc2c(s1)-c1ccccc1SC2,nt,nt,nt,nt,i
O=C(NCc1c(F)cccc1F)c1cc(COc2c(F)cccc2F)on1,i,?,i,i,nt
COc1cccc(OC)c1C(=O)Nc1nnc(-c2cccs2)s1,i,i,i,i,i
Cc1cccn2c(=O)c3cc(C#N)c(=N)n(CCN4CCOCC4)c3nc12,i,i,i,i,16µM
COC(=O)C1=CN(Cc2ccc(OC)c(OC)c2)C=C(C(=O)OC)C1c1cccc(OC)c1OC,i,?,i,i,i
CCOC(=O)c1sc2ccccc2c1S(=O)(=O)Nc1cccc(C(F)(F)F)c1,nt,nt,nt,nt,i
SMILES,MLL CXXC-DNA inh,Menin-MLL TR inh,Menin-MLL FL inh,p53 reactivation,ClpP mod
Cc1ccc(-c2cc(C(F)F)nc(N3CCC(C)CC3)n2)cc1,i,i,i,i,25.1µM
CCCC(=O)NCC(c1ccc2c(c1)OCO2)N1CCN(c2ccccc2)CC1 (stereo not given),nt,nt,nt,nt,i
CN(C)C1CCN(CCCOc2ccc(-c3ccc(C#N)cc3)cc2)C1 (stereo not given),nt,i,i,nt,nt
O=C(O)c1ccc(CNc2ccccc2C(=O)O)cc1,i,i,i,i,32µM
CSCC[C@@H]1NC(=O)C/C=C\[C@@H](C)COC(=O)[C@@H](CCSC)NC(=O)C/C=C\[C@@H](C)COC1=O,nt,i[11.7 µM],i[11.7 µM],nt,nt
Cc1cc(N2CCCN(C)CC2)nc2cc(Cl)ccc12,i,i,i,i,31.6µM
CCOC(=O)c1nn(-c2ccccc2C)c2nc(-c3ccc(C)cc3)c(C#N)c(=O)n12,i,?,i,nt,35µM
O=C(COc1ccccc1C(=O)Nc1ccccc1)Nc1ccccc1F,nt,nt,nt,nt,i
O=C(N/N=C/c1ccc2ncccc2c1)c1cc(-c2cccs2)nc2ccccc12,i,nt,i,i,i
Cn1nc(-c2ccc(F)cc2)nc2c(=O)n(C)c(=O)nc1-2,nt,nt,nt,nt,i
Cc1cc2oc(=O)c(CC(=O)O)c(C)c2c2occ(-c3ccccc3)c12,nt,nt,nt,nt,31.6µM
C#CCn1cc(/C=N/Nc2nc3ccccc3[nH]2)c2ccccc21,?,?,i,14.1µM,i
COc1ccc2c(CNCc3ccco3)c(C(=O)O)n(Cc3ccc(F)cc3Cl)c2c1,nt,nt,nt,nt,i
COc1ccccc1CNC(=O)c1cnc2sc(N3CCCCCC3)nn2c1=O,nt,nt,nt,nt,14µM
